# Test results: publication PMC7819943, “Rice protein-binding microarrays: a tool to detect cis-acting elements near promoter regions in rice”
# In all, about 39,000 sequences were measured (“fluorescence intensity (a.u.)”: median about 4,300, highest 2% from about 39,000 on). Many of the other results were omitted from the sample, so the highest values are more common in it than they were.
# Molecular target: T1, OsSMF1 (Oryza sativa, UniProt Q6ZLB0 1-436)
# T1 sequence: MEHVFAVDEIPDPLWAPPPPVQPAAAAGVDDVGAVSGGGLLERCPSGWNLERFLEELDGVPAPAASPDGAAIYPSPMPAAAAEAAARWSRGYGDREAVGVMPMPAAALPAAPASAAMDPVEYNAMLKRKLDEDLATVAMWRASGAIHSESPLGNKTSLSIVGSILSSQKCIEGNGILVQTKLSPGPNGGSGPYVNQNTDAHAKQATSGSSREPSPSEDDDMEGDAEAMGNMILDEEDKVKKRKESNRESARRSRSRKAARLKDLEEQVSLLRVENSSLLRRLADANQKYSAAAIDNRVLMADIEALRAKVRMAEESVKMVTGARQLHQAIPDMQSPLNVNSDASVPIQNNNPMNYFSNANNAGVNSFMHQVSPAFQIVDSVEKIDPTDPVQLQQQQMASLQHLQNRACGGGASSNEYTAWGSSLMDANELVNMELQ
# Assay: protein-binding microarray (RPBM); PBS, 2% BSA, 51.3 ng/ul salmon testes DNA, 50 uM zinc acetate, 200 nM TF, 25 C, 1 h; high values mean tight binding
# Conditions: protein: recombinant; tags: N-terminal polyhistidine and DsRed monomer fusion (pET32a); chain copies: 2; label: CyDye5-dUTP incorporated in the synthesized complementary strand; 3' TTTTT single-stranded linker to array surface; dsDNA, one strand shown
# Summary of the method: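 Polyhistidine-tagged DsRed fusions of transcription factors, joined at the N-terminus, were expressed in E. coli BL21-CodonPlus and isolated on Ni–NTA. They were incubated at 200 nM for 1 h at 25 °C on a custom Agilent array, double-stranded and BSA-blocked, in PBS with 2% BSA, salmon testes DNA and 50 µM zinc acetate. The binding signal is per-feature fluorescence intensity (arbitrary units) read on an Axon 4000B scanner after washing.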
row,Sequence,binding signal
1,TTAATACGTATGAATATATAAAGTTTATATATGCATGTACCGGAGTCACCTAGTGCAG,63000 fluorescence intensity (a.u.)
2,TGGGCCCACCCCTCCACTCGCCCTCCTCTTCCCGCCACGTCGGAGTCACCTAGTGCAG,6190 fluorescence intensity (a.u.)
3,ACCAACCAACCAACCAACCAACCAAGCCTCCCAACTCCATCGGAGTCACCTAGTGCAG,3810 fluorescence intensity (a.u.)
4,AAAGGACGGACAGTTTCCTGCGCAAATTCCACGTTCCACCCGGAGTCACCTAGTGCAG,3460 fluorescence intensity (a.u.)
5,TATTTTGGAAAATGAGTCACAGGGTTATTGTAGCTTTGAACGGAGTCACCTAGTGCAG,9390 fluorescence intensity (a.u.)
6,GTTCCACATTTCAGCATTAATGAATTGGCATACGTGATGACGGAGTCACCTAGTGCAG,3360 fluorescence intensity (a.u.)
7,TCATACTGCCATCATACCATCCTACAATAGACAAATTTAACGGAGTCACCTAGTGCAG,54300 fluorescence intensity (a.u.)
8,GACACATGAGGGCCCACATGTCATACATTGTGAATGACACCGGAGTCACCTAGTGCAG,3900 fluorescence intensity (a.u.)
9,ATAGTGGTTTTGGCTGACGTGGCGCCTACGTGGCTAATTTCGGAGTCACCTAGTGCAG,19600 fluorescence intensity (a.u.)
10,CGCCATGTGTCAACTGGCATGGCCGTGCGCTGGCACACACCGGAGTCACCTAGTGCAG,5160 fluorescence intensity (a.u.)
11,AGCAGCGGGCTACAGATTTATAGCCAGCTGTAGCACGGATCGGAGTCACCTAGTGCAG,33200 fluorescence intensity (a.u.)
12,CCTCTCCAGTACGCGTCGCCCCGCCACGTCAGCGACTGGCCGGAGTCACCTAGTGCAG,41600 fluorescence intensity (a.u.)
13,GCAAGCAAAGAAAGTTGTCATCATCCCAATCCTCCTCCGCCGGAGTCACCTAGTGCAG,4050 fluorescence intensity (a.u.)
14,GTAACGTACGACCGTTGTCATCGTAGACGCTTCCCGGATTCGGAGTCACCTAGTGCAG,45700 fluorescence intensity (a.u.)
15,GTTTGAATAGGTCTTTCGTCCCACGTGGCATTGACGTGGCCGGAGTCACCTAGTGCAG,45700 fluorescence intensity (a.u.)
16,ACCACACACACACTGACACTGTGACACAACACAACACGGCCGGAGTCACCTAGTGCAG,6920 fluorescence intensity (a.u.)
17,TTCTGTAACTTTTCCAACTCACCTTCCTCGCTTCCCACGCCGGAGTCACCTAGTGCAG,4820 fluorescence intensity (a.u.)
18,CCATTCCCAAAAGCAAAGCGAACCTAAGCTCGCTTCGTCTCGGAGTCACCTAGTGCAG,21000 fluorescence intensity (a.u.)
19,CTGTCCATTGATCTGTCCCTGGCAGCGACGTGACGTCCCACGGAGTCACCTAGTGCAG,4890 fluorescence intensity (a.u.)
20,CCACATGTCAGGATGCCACGTCATCTCTCTTTCCCCTCTTCGGAGTCACCTAGTGCAG,33600 fluorescence intensity (a.u.)
21,GGGGATGGGGATTCGATGTGTCTATGCGTGGGCCCTGGTTCGGAGTCACCTAGTGCAG,3860 fluorescence intensity (a.u.)
22,TTGGAAGTTTATGTGTGTAGAAAAGTTTTGATGTAATGAACGGAGTCACCTAGTGCAG,44400 fluorescence intensity (a.u.)

row,Sequence,binding signal
1,CAGTGACTCCTCTCCTACGTAGGCGCCACGTCAGCAAAACCGGAGTCACCTAGTGCAG,20900 fluorescence intensity (a.u.)
2,TGCTACATAAGTGACACGTCAACACCACGTTGTATAAAGACGGAGTCACCTAGTGCAG,53700 fluorescence intensity (a.u.)
3,TTTGGTTTCCGGCCAAACATTGCCACGCCTAACTTAAGGCCGGAGTCACCTAGTGCAG,5170 fluorescence intensity (a.u.)
4,GCACCTCGCAATATCCATGGTCCCCGCTGCCCGTGGACTCCGGAGTCACCTAGTGCAG,41200 fluorescence intensity (a.u.)
5,GATATGATTATTTATTTCTTTAAATGAAAATCATGTGTAACGGAGTCACCTAGTGCAG,32500 fluorescence intensity (a.u.)
6,GCCGCCGCTGTCGCCATCCACGCTCCGAGCGCCACTGCCACGGAGTCACCTAGTGCAG,3490 fluorescence intensity (a.u.)
7,CATGGTAGAAAATTAGATTATGGTGCATTTGCTGCAAATGCGGAGTCACCTAGTGCAG,3860 fluorescence intensity (a.u.)
8,TACTTTATTTTGATTTTCGTGGGAGGTGACGTGGGCGCTTCGGAGTCACCTAGTGCAG,19300 fluorescence intensity (a.u.)
9,GCAGCCATTTACGCTTTCCACGTCAGTGCATGATGGAGTACGGAGTCACCTAGTGCAG,16800 fluorescence intensity (a.u.)
10,CTGTGAGTTCGTTGTCTGAGTGAGAGCTGGACGTGCTGCACGGAGTCACCTAGTGCAG,33000 fluorescence intensity (a.u.)
11,AGGGGCGGAGGGCAGCGATTTTGGTTGGTAGTAGTACGGGCGGAGTCACCTAGTGCAG,3610 fluorescence intensity (a.u.)
12,GAGAGATCGTACACGAGTCATTTCAACTCGGACAATTTGCCGGAGTCACCTAGTGCAG,3180 fluorescence intensity (a.u.)
13,GAGAGGACGAAGGGAAAGAGAGAGATGGTGATGACGTGGCCGGAGTCACCTAGTGCAG,31600 fluorescence intensity (a.u.)
14,CCACCATGGATCCGACGTGGCACAACCACATTGGTCCCTCCGGAGTCACCTAGTGCAG,17700 fluorescence intensity (a.u.)
15,CTTAATTAATTATACACACAAACATTCCCTCCAATGCATGCGGAGTCACCTAGTGCAG,3760 fluorescence intensity (a.u.)
16,CCAAATAGACTCTTACTTATAAGGGTTGAGTCTAGAGTGACGGAGTCACCTAGTGCAG,6050 fluorescence intensity (a.u.)
17,AGGATTTCATGTGTTTTGGTTAACATATTCATGTGTGTCTCGGAGTCACCTAGTGCAG,3500 fluorescence intensity (a.u.)
18,TCAGTAGGCCAGTAGCTAGCTGCTGCCTTCACACATCAATCGGAGTCACCTAGTGCAG,3160 fluorescence intensity (a.u.)
19,GGAGTGGCGGGGTTGCGGCATTGGGAGCTGACGTGGCCGCCGGAGTCACCTAGTGCAG,25400 fluorescence intensity (a.u.)
20,GACGGGCGGCGGTGGGGCTGACGCGGGCGACGGAGGGGCTCGGAGTCACCTAGTGCAG,6720 fluorescence intensity (a.u.)
21,TTCTTTGGTGGGTGCCACGTAGGAGAAACCCAGCAGGAGTCGGAGTCACCTAGTGCAG,12000 fluorescence intensity (a.u.)
